B1: ENSMUSG00000043670.73|Diras1 (ssRNA)
RNA: GGGAGUUCUACAGUCCGACGAUCGCUUCGAUAUCCGCAUGCUAACACACUGGAGGUUUGAUCCCUGUGGAUCUGAAAACAGGGACCUGGCUAAGGAACUGCUCAUCCCAGUCAGGCCCAGAGAGGUUACCUUGCCUCUCCAUCUCUGUCCCUGUGUGCCCAGCCAUGCCCACUGUCCCUGUCCCUCACAUUCUAUCACUGUGACCUCUGGGGAGUGCCCAUUGACCUCAUCUUCCUUCACUAAUAUCUUAUUUCUUUCACCUGAUCCUGUCCUUUCCCCGUGACCUCUGACCUGUGGCCUUCCCUCUUGCGGUCGCACUAGUGUGGAAUUCUCGGGUGUCAAGG
B2: ENSMUSG00000004113.197|Cacna1b|112:116 (ssRNA)
RNA: GGGAGUUCUACAGUCCGACGAUCGCUUCGAUAUCCGCAUGCUACCUCUGCUCAACCAAGUGCCUGAUCUCUGGCUCUGAGCAUCGUGGAUGAGGUACGGCCUCAGGAAGCAUCGGGUGGAUUGGGUGGGAGCUGCUCAGAGCAGCACGGGGGCUACACACUUAGGGACAUUGACAGUGUCCAUCAGCAUGUCAGAGAAGCAGCUGUAGUGCCCGUGUUUCUCCCUGAGUCAUGGGUUCUGAAGAAGCCAGAGCGGCACAAUGCGUGCUUGCAUGAGGCACUUUCAGCCUUUUUAAAUCUGACUCUCUUGCGGUCGCACUAGUGUGGAAUUCUCGGGUGUCAAGG
B3: ENSMUSG00000090935.575|Synj2bp (ssRNA)
RNA: GGGAGUUCUACAGUCCGACGAUCGCUUCGAUAUCCGCAUGCUAAUUCAAAUUUUAUGUUUCUUAUAGACUGACUCAAAUAUUCCUACCACCUUAAAAUUAUAUAUGAUGCACCUACCACAUAAAUUAUAAUGUUUAAUGUUUUGAAAAUGGAUUAUAGGUAUUUUUAAGUUUUCAUAAAGUAUUUCUUAUAUUUGUCAUUGUGAAUUAUAUGUAAUUCUAAUAGACACUGUUUGCUUCAGUUGUUUUUGUUUCCUUUUCCUACAGUUUUCUGUGUGGGUGAUUUCAUUUAAUUAAUUGGACAGCUCUUGCGGUCGCACUAGUGUGGAAUUCUCGGGUGUCAAGG
B4: ENSMUSG00000028439.178|Fam219a (ssRNA)
RNA: GGGAGUUCUACAGUCCGACGAUCGCUUCGAUAUCCGCAUGCUACAUGUGUGUGCAUGUGUGUGUGCCUGUGUGUGUGCGUGUGCGUGUGUGUAUGUGUGUGCGUGUGUGUGUGUGUGUGUUGUACCCGAGUGUGUGUUGAGCCUAUCUGUCCAGGGAACCAGAUUGGUGUCCGAGAUGAGGAAAUGGCUGUGGCCUGGGAAAUCAGUGAGAGGCCGCUUGGGAAUGAGAAUGCAGUGGACUGAAAGCACAGCCUGGCCAUCUGGAACCUGGGUUCUGGUCCCAGCCUCGGCAUUCUCCCUGAGCUCUUGCGGUCGCACUAGUGUGGAAUUCUCGGGUGUCAAGG
B5: ENSMUSG00000028439.177|Fam219a (ssRNA)
RNA: GGGAGUUCUACAGUCCGACGAUCGCUUCGAUAUCCGCAUGCUAUAUGCACAUGUGUGUGCAUGUGUGUGUGCCUGUGUGUGUGCGUGUGCGUGUGUGUAUGUGUGUGCGUGUGUGUGUGUGUGUGUUGUACCCGAGUGUGUGUUGAGCCUAUCUGUCCAGGGAACCAGAUUGGUGUCCGAGAUGAGGAAAUGGCUGUGGCCUGGGAAAUCAGUGAGAGGCCGCUUGGGAAUGAGAAUGCAGUGGACUGAAAGCACAGCCUGGCCAUCUGGAACCUGGGUUCUGGUCCCAGCCUCGGCAUUCUCCUCUUGCGGUCGCACUAGUGUGGAAUUCUCGGGUGUCAAGG
B6: ENSMUSG00000028439.179|Fam219a (ssRNA)
RNA: GGGAGUUCUACAGUCCGACGAUCGCUUCGAUAUCCGCAUGCUAUGUGCAUGUGUGUGUGCCUGUGUGUGUGCGUGUGCGUGUGUGUAUGUGUGUGCGUGUGUGUGUGUGUGUGUUGUACCCGAGUGUGUGUUGAGCCUAUCUGUCCAGGGAACCAGAUUGGUGUCCGAGAUGAGGAAAUGGCUGUGGCCUGGGAAAUCAGUGAGAGGCCGCUUGGGAAUGAGAAUGCAGUGGACUGAAAGCACAGCCUGGCCAUCUGGAACCUGGGUUCUGGUCCCAGCCUCGGCAUUCUCCCUGAGCUCCUACUCUUGCGGUCGCACUAGUGUGGAAUUCUCGGGUGUCAAGG
B7: ENSMUSG00000028439.180|Fam219a (ssRNA)
RNA: GGGAGUUCUACAGUCCGACGAUCGCUUCGAUAUCCGCAUGCUAUGUGUGUGUGCCUGUGUGUGUGCGUGUGCGUGUGUGUAUGUGUGUGCGUGUGUGUGUGUGUGUGUUGUACCCGAGUGUGUGUUGAGCCUAUCUGUCCAGGGAACCAGAUUGGUGUCCGAGAUGAGGAAAUGGCUGUGGCCUGGGAAAUCAGUGAGAGGCCGCUUGGGAAUGAGAAUGCAGUGGACUGAAAGCACAGCCUGGCCAUCUGGAACCUGGGUUCUGGUCCCAGCCUCGGCAUUCUCCCUGAGCUCCUAAGCAAUCUCUUGCGGUCGCACUAGUGUGGAAUUCUCGGGUGUCAAGG
B8: ENSMUSG00000043670.57|Diras1|205:210 (ssRNA)
RNA: GGGAGUUCUACAGUCCGACGAUCGCUUCGAUAUCCGCAUGCUACCUGCCUCUUCACACCUCCAUAGCUUCAUCCUUUGCAGACCUCUCCCUCUAUAUCUCUUUGCUCCCCCACCCCCAUUCUAUCUGCACCCCACAACCACACACUGGAGGUUUGAUCCCUGUGGAUCUGAAAACAGGGACCUGGCUAAGGAACUGCUCAUCCCAGUCAGGCCCAGAGAGGUUACCUUGCCUCUCCAUCUCUGUCCCACACACCCCAGCCAUGCCCACUGUCCCUGUCCCUCACAUUCUAUCACUGUGACCUCCUCUUGCGGUCGCACUAGUGUGGAAUUCUCGGGUGUCAAGG
B9: ENSMUSG00000032194.139|Kank2 (ssRNA)
RNA: GGGAGUUCUACAGUCCGACGAUCGCUUCGAUAUCCGCAUGCUAGGAAAUGACCAACUUACAAGAAGUUAUGCUGACCUCCCUGUUCCCCACGGGGAGUGCUUGGCAGAGGAGACUACUUCUAGAAAUACUUUCAGACCUACAGACAAAAAAGAAAAAAGGCCAUUCCGGAGUGACUCCCAGCAUCACAGCCCAGAACCUCCUCCUCAAAGGAGAGUAAACAGAGACUGUGAUACUGACCAAGUACAGGCGCUCGCUAUGAAGCCCAUAUGUUCCUGAUUAAGAGCUGGCUGGCCUCAGAGCACCUCUUGCGGUCGCACUAGUGUGGAAUUCUCGGGUGUCAAGG
B10: ENSMUSG00000004113.476|Cacna1b|225:230 (ssRNA)
RNA: GGGAGUUCUACAGUCCGACGAUCGCUUCGAUAUCCGCAUGCUAAGAGAGAGAGAUCCAGUCAUGCAACACAAAUGGGAUCUACUUUUAAACAACAGUCCUUUGACUAGUUUGCUGCCUGAAUAAUAUUUACAAACUAAACUUUGGAUUCUGCUCUUGUUUCUACAAUGAUUUUUUGUAUAAAGCAAAGUCCUUGGAUUAAAUAAAAACAACCCAAAAAAAAAAUCAAAAUCAAAACCCAGGAUGCAACUGGGUGAUACCUGAGGACACACACACUCAGUGCGUCGGUGGAGAGGGUAUACUGCCUCUUGCGGUCGCACUAGUGUGGAAUUCUCGGGUGUCAAGG
B11: ENSMUSG00000090935.398|Synj2bp (ssRNA)
RNA: GGGAGUUCUACAGUCCGACGAUCGCUUCGAUAUCCGCAUGCUAAAUUUCCUUCUUUUCAGUAAAUUGGCCAGACUAUUAUUUUGACAUAAGAUUAUGAAGAGUUUUCCCGACAGUCUAGCAGUCACUUAACAGAUGUUGAUUGCACAUUAGUUUUGUCAGGACACCUUUAUAAAAAGAGAAAUGCACAUAUUUCAUCCAAAGGGACAUUGUGGUUACAGUUAGGAAGGAAACCCUUAAAAUGGAGUUAGUUAUCUAAGUGUAAGUUGUUUAUAUUACAGACAGCAAAAGAAAAUAGCUCCUGACUCUUGCGGUCGCACUAGUGUGGAAUUCUCGGGUGUCAAGG
B12: ENSMUSG00000043670.39|Diras1 (ssRNA)
RNA: GGGAGUUCUACAGUCCGACGAUCGCUUCGAUAUCCGCAUGCUAGCUCCUGCUCCUUCUCCCCCUCCUUCCUUCCUUUGCCUUGCCCCUCCCUCCUCCAUCUCUCUUCCCUCUUCCUGUCCCCACCAGCCUACAGUAAGGUUGGGCUCCAUCCCUGCCUCUUCACACCUCCAUAGCUUCAUCCUUUGCAGACCUCUCCCUCUAUAUCUCUUUGCUCCCCCACCCCCAUUCUAUCUGCACCCCACAACCACACACUGGAGGUUUGAUCCCUGUGGAUCUGAAAACAGGGACCUGGCUAAGGAACUCUCUUGCGGUCGCACUAGUGUGGAAUUCUCGGGUGUCAAGG
B13: ENSMUSG00000061578.1409|Ksr2 (ssRNA)
RNA: GGGAGUUCUACAGUCCGACGAUCGCUUCGAUAUCCGCAUGCUAGGACCUCAGGCCCACUGUUUUCUCCAUGUCUGUCUGUACUGACUGUUGCAGAAUGAGCUGAUGUAUGAUCUUGAUUCUCCAUUUUCCUUCUGGACCACAUGUCUCUUCCUUUUCCUUUUUAGAUCUGUCUUGCUCUCUGUCUCUCUCACUCAUUGCCAACAUGUUGCUGGGAAAGAAUAUUUGAUUUAGAUGCCAAUCAGGAAGGCAAGUAGGAUGGAUGGAUGAGUGAGUGGAUAGGUAGGUAUAUAAAUGGAUGGAUGCUCUUGCGGUCGCACUAGUGUGGAAUUCUCGGGUGUCAAGG

In all, about 9,900 sequences were measured (“r (bound/input frequency ratio)”: median about 0.7, highest 2% from about 6.5 on). This is one part of a sample in which the highest values are shown more often than they occur.

Chain of TDP-43 (Q13148 whole entry): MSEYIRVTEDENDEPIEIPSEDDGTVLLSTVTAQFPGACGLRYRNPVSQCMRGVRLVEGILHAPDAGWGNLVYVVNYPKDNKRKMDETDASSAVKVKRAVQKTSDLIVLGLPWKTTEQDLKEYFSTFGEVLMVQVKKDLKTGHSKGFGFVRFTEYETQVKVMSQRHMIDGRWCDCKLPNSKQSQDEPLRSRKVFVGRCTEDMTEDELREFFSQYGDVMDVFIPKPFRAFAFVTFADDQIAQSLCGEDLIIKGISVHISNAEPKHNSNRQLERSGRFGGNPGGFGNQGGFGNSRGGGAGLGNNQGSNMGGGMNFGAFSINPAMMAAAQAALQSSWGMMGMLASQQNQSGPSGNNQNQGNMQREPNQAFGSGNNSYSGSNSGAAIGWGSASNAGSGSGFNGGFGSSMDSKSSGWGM

The assay addresses TDP-43 (Homo sapiens, UniProt Q13148 1-414). Put plainly: RNA Bind-n-Seq with designed 260-mer pool; 25 mM Tris-HCl, 150 mM KCl, 3 mM MgCl2, BSA (printed 500 mg/mL), 20 units/mL SUPERase IN; pH not stated; 500 nM RNA pool, 1 h, 4 C; TDP-43 5, 50, 500 nM; high values mean tight binding. As to conditions: protein: recombinant; tags: SBP (GST cleaved off with PreScission; pGEX-GST-SBP). In a few lines: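 Duplicate measurements used two independent batches of recombinant SBP-tagged TDP-43, which was captured on streptavidin beads at 5, 50 or 500 nM. The beads were incubated with 500 nM of an in vitro-transcribed 260-nt 3′ UTR oligo pool for 1 h at 4 °C in 25 mM Tris-HCl, 150 mM KCl, 3 mM MgCl2, BSA and SUPERase IN. After washing, biotin elution, reverse transcription, PCR amplification and sequencing, binding was expressed as R: each oligo's normalized read abundance in the bound sample over its abundance in input.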
For B1, the binding signal was 2.54 R (bound/input frequency ratio).

B2: the binding signal was 0.691 R (bound/input frequency ratio).

Turning to B3, the binding signal is 0.0736 R (bound/input frequency ratio).

Consider B4, for which the binding signal was 9.43 R (bound/input frequency ratio).

As to B5, the binding signal is 8.05 R (bound/input frequency ratio).

Take B6: the binding signal is 7.2 R (bound/input frequency ratio).

With B7, the binding signal was 5.95 R (bound/input frequency ratio).

On to B8, for which the binding signal was 2.63 R (bound/input frequency ratio).

With B9, the binding signal is 0.307 R (bound/input frequency ratio).

On to B10, for which the binding signal is 0.46 R (bound/input frequency ratio).

On to B11, for which the binding signal is 0.033 R (bound/input frequency ratio).

In the case of B12, the binding signal was 5.05 R (bound/input frequency ratio).

In the case of B13, the binding signal was 1.55 R (bound/input frequency ratio).

The values are drawn from PMC12864922, “TDP-43 directly inhibits mRNA accumulation in neurites through modulation of mRNA stability”.
